# TDP1 cell CPT – DT40-hTDP1 cell growth loss with CPT. chicken DT40 Tdp1-/-;hTDP1 cells + 20 nM CPT, ATP luminescence, 48 h. 12% of 420,000 active. Potency, µM (series often up to 46.2 µM), inactives show top-dose activity change, negative = growth inhibition, most hits filed as inhibitors; also: potency is read from the fitted curve at half-maximal effect; nearly all actives have a fitted effect of over 55% in size
#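 Chicken DT40 Tdp1-/- cells complemented with human TDP1, 400 cells/well, exposed to compounds plus 20 nM camptothecin for at least 48 h at 37 C; viability read as ATP content by CellTiter-Glo luminescence.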
# TDP1 block – TDP1 (human) enzyme inhibition | Q9NUW8 | Potency, µM (series often up to 130 µM), for the others: top-dose activity change, negative = inhibition, actives largely listed as inhibitors | recombinant TDP1, AlphaScreen DNA substrate cleavage | 0.28% of 350,000 active; also: potency is read from the fitted curve at half-maximal effect; nearly all actives have a fitted effect of over 40% in size
#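 Signal: AlphaScreen proximity between streptavidin donor and anti-FITC acceptor beads on intact substrate. Reaction: Tdp1 1 nM, substrate 15 nM final, 5 min RT after 15 min compound preincubation.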
# Six1-Eya2 inh – blocks human Six1 binding to Eya2; Q15475+O00167; AlphaScreen GST-Six1/His-Eya2 binding, biochemical; stronger effect = lower value; activity change, % (concentration not given with the values); 0.56% of 360,000 active; in the data active = activity change below about -65%; inconclusive = mostly about -30% to -63%
# Target sequence (O00167 whole entry, looked up): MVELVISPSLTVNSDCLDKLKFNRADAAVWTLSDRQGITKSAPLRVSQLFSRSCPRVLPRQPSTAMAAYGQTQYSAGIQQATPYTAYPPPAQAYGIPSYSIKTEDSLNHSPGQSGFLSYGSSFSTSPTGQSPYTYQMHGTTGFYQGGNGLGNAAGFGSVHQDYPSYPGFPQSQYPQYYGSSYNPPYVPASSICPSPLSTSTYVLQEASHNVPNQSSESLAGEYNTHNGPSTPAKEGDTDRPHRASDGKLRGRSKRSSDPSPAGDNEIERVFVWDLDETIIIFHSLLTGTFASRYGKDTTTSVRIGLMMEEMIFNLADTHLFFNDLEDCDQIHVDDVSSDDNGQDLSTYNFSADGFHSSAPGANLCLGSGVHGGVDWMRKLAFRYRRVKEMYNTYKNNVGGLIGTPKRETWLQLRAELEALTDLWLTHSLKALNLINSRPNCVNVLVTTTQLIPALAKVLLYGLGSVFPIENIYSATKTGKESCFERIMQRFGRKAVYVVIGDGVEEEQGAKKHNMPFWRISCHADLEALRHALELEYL
# Target sequence (Q15475 whole entry, looked up): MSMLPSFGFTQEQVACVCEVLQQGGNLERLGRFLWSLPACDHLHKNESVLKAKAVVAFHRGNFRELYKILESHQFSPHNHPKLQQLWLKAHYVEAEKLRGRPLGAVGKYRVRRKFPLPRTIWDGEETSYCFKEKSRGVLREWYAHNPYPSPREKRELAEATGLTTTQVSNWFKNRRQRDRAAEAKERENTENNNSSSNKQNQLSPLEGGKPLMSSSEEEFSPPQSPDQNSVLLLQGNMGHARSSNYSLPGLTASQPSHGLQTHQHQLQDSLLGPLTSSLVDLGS
#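 AlphaScreen luminescence read after one hour at 37 °C in darkness. Pin-transferred compounds met GST-Six1 and His-Eya2 protein (5X stock 250 nM/500 nM) plus glutathione donor and Ni-chelate acceptor beads (5X, 50 ug/mL).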
# CtBP-E1A inh – inhibitors of CtBP/E1A interaction; AlphaScreen GST-E1A/His-CtBP binding, 1536-well; stronger effect = lower value; activity change, % (no concentration beside the values); 0.49% of 340,000 active; in the data active = activity change below about -65%; inconclusive = mostly about -30% to -63%
#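 Steps: dispense buffer (Tris pH 8.0, NaCl 300 mM, TCEP 1 mM, BSA, Tween 20); add 5X protein mix (GST-E1A, His-CtBP, 125 nM each); pin 23 nL compound; 2 h at 37 °C, dark; add 5X beads (50 ug/mL); 1 h; read.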
# IL-1B inflam inh – blocks inflammasome-driven IL-1 beta release; THP-1 LPS/ATP IL-1B secretion, AlphaLISA, 16 h; stronger effect = lower value; activity change, % at 57.5 µM; 4.7% of 360,000 active; in the data active = activity change below about -50%; inconclusive = mostly about -30% to -49%
#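 Secreted IL-1B measured by AlphaLISA bead assay after 16 h compound exposure of THP-1 cells; compounds (final up to 57.5 uM) added 1 h before LPS (250 ng/mL) and ATP (1.25 mM) stimulation; lower signal means less secretion.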
# TDP1 cell noCPT – qHTS for Inhibitors of human tyrosyl-DNA phosphodiesterase 1 (TDP1): qHTS in cells in absence of CPT. DT40 Tdp1-/- hTDP1 cells, no CPT, ATP luminescence, 48 h. Potency, µM (series often up to 46.2 µM), for the others: at the top dose activity change, negative = growth inhibition, actives largely listed as inhibitors. 15% of 420,000 active. AID 686978, 2013; also: potency is read from the fitted curve at half-maximal effect; nearly all actives have a fitted effect of over 55% in size
#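 Chicken DT40 Tdp1-/- cells stably complemented with human TDP1 were seeded at 400 cells/well with DMSO in place of 20 nM camptothecin. After compound pinning, cells grew at least 48 hr at 37 °C; viability read by CellTiter-Glo luminescence.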
# * = called active by the depositor; ? = inconclusive; / = not tested or not shown; [ ] = another dose, or the depositor's remark. This is a sample that favours compounds with a hit; in the whole collection about 18% have one here. Unless noted, calls follow the shape of the dose curve; as a rule, active = well fitted curve in the direction sought with a large enough effect; inconclusive = small, poorly fitted or top-dose-only effect, or another doubt; inactive = no such curve, though single readings can be large; an effect the other way counts as inactive or inconclusive. % is scaled to controls: 0 for no effect and ±100 for the full control effect.
SMILES,TDP1 cell CPT,TDP1 block,Six1-Eya2 inh,CtBP-E1A inh,IL-1B inflam inh,TDP1 cell noCPT
C#CCOc1nc(OCC#C)nc(OCC#C)n1,-6%,6%,10,3,-13,-23%
CCn1c(=O)cc(SCC(=O)NCc2cccc(Cl)c2)c2ccccc21,?,9%,/,/,/,9.2µM*
COc1cc(OC)cc(C2=Cc3ccccc3C(CC(C)=O)N2c2ccc(-c3cccs3)cc2)c1 (stereo not drawn),?,/,15,15,18,21µM*
N#Cc1ccc(CN2CCC3(CCNCC3)CC2)cc1,?,/,/,/,/,18µM*
Cc1cccc(NC(=O)C2CCCN(S(=O)(=O)c3cccc4nsnc34)C2)c1 (stereo not drawn),?,8%,-5,9,0,?
Cc1cccc(C)c1NC(=O)CC(C)c1ccccc1 (stereo not drawn),-19%,/,-9,0,-22,-17%
COc1ccc(N(CC(=O)NCC(C)C)S(=O)(=O)c2ccccc2)cc1,-17%,-4%,-2,2,2,-14%
CCOc1ccccc1NC(=O)C(CC)Sc1nc2ccncc2[nH]1 (stereo not drawn),?,0%,-2,/,11,16µM*
COc1ccc(C(=O)C[C@@H]2OC3CCCCC3N2S(=O)(=O)c2ccc(C)cc2)cc1OC (stereo partly drawn),16µM*,/,-6,-2,-11,16µM*
O=C(COc1ccc2cc(Br)ccc2c1Br)N1CCOCC1,-53%,2%,19,8,-77*,?
C=C(C)c1cccc(C(C)(C)NC(=O)NCC2COCCO2)c1 (stereo not drawn),-8%,-3%[56.1 µM],0,-3,-10,1%
Cc1ccc(C(=O)N2CCCC(C(=O)c3ccc(Oc4ccccc4)cc3)C2)cn1 (stereo not drawn),21µM*,7%,-2,2,-80*,16µM*
CCOC(=O)C1(Cc2ccccc2C)CCCN(C(=O)CCn2nccc2C)C1 (stereo not drawn),?,-3%,2,1,38,13µM*
CC1CCN(C(=S)SCc2nc(N)nc(Nc3ccccc3)n2)CC1,-12%,/,-2,/,-9,-12%
CC(C)C[C@H]1CN=C(Nc2ccccc2)N1CC1CCC(C)CC1 (stereo partly drawn),?,/,-2,-5,-4,18µM*
COc1ccc(-c2csc3ncnc(N4CCN(CCO)CC4)c23)cc1,-23%,/,-4,3,-15,?
Cc1ccc(NC(=O)COC(=O)c2ccc[n+]([O-])c2)c(Br)c1,-10%,2%,0,0,-8,18%
COc1ccc(/C=C(/NC(=O)c2ccccc2)c2nc3ccc(Cl)cc3[nH]2)cc1OC,-95%,3%,-4,-7,-8,21µM*
O=C(NCCc1nc2ccccc2n1CCOc1ccc2ccccc2c1)C1CCCCC1,?,0%,/,/,/,?
CC(C)CCC(CCN1CCCC1)c1ccc2c(c1)OCO2 (stereo not drawn),?,-6%,1,-14,-70*,?
O=C(CC1C(=O)NCCN1C(=O)Nc1ccc(Cl)cc1)Nc1ccc(F)cc1 (stereo not drawn),-29%,-5%,-3,-4,-64*,-21%
O=C(CCCN1C(=O)S/C(=C\C=C\c2ccccc2)C1=O)Nc1ccc(O)cc1,?,5%,1,-4,-78*,?
Cc1cnc(=O)[nH]c1SCc1ccc(C(F)(F)F)cc1,-16%,7%,0,0,0,-7%
Cc1ccc(NS(=O)(=O)c2ccc3c(c2)n(C)c(=O)n3C)cc1C,16µM*,2%,-27,-2,152,21µM*
Cc1ccc(N2CC(C(=O)Nc3nnc(SCC(=O)NCC4CCCO4)s3)CC2=O)cc1 (stereo not drawn),27%,4%[56.1 µM],0,3,-8,2%

# High-throughput results from PubChem BioAssay.
